# Measurements taken from PubChem BioAssay AID1159580 (chemical genetic matrix, 2015).
# Hit rate of the full screen: of about 5,500 compounds, about 2,000 (36%) were called active. About 18% were inconclusive and are not listed. The list shows a part of the results. Unmarked numbers belong to inactive results. Rule as the data show it: active = normalized growth mostly below about 0.91 (no sharp cut-off); inconclusive = no clear call, values can overlap the other calls; inactive = mostly above about 0.92.
# Assay: chemical genetic growth profiling, strain panel (AID 1159580);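 also: tested at 20 µM; growth read once vehicle control cultures reached saturation at 30 °C; 1 = growth at the plate median or of vehicle wells; lower values mean less growth of the strain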
# Conditions: growth OD
# [1] = S. cerevisiae deletion strains, locus YDL101C, strain DUN1, stronger effect = lower value
# [2] = S. cerevisiae deletion strains, locus YHR030C, strain SLT2, stronger effect = lower value
# [3] = S. cerevisiae deletion strains, locus YGR078C, strain PAC10, stronger effect = lower value
# [4] = S. cerevisiae deletion strains, locus YMR307W, strain GAS1, stronger effect = lower value
# [5] = S. cerevisiae deletion strains, locus YNL153C, strain GIM3, stronger effect = lower value
# [6] = S. cerevisiae deletion strains, locus YPL055C, strain LGE1, stronger effect = lower value
# [7] = S. cerevisiae deletion strains, locus YPL241C, strain CIN2, stronger effect = lower value
# [8] = S. cerevisiae deletion strains, locus YAL013W, strain DEP1, stronger effect = lower value
# [9] = S. cerevisiae deletion strains, locus YBR229C, strain ROT2, stronger effect = lower value
# [10] = S. cerevisiae deletion strains, locus YDR150W, strain NUM1, stronger effect = lower value
# [11] = S. cerevisiae deletion strains, locus YEL061C, strain CIN8, stronger effect = lower value
# [12] = S. cerevisiae deletion strains, locus YHR087W, strain rtc3, stronger effect = lower value
# [13] = S. cerevisiae deletion strains, locus YJR043C, strain POL32, stronger effect = lower value
# [14] = S. cerevisiae deletion strains, locus YJR075W, strain HOC1, stronger effect = lower value
# [15] = S. cerevisiae deletion strains, locus YLR039C, strain RIC1, stronger effect = lower value
# [16] = S. cerevisiae deletion strains, locus YLR058C, strain SHM2 (second series), stronger effect = lower value
# [17] = S. cerevisiae deletion strains, locus YLR085C, strain ARP6, stronger effect = lower value
# [18] = S. cerevisiae deletion strains, locus YLR262C, strain YPT6, stronger effect = lower value
# [19] = S. cerevisiae deletion strains, locus YML094W, strain GIM5, stronger effect = lower value
# [20] = S. cerevisiae deletion strains, locus YMR219W, strain ESC1, stronger effect = lower value
# [21] = S. cerevisiae deletion strains, locus YMR263W, strain SAP30, stronger effect = lower value
# [22] = S. cerevisiae deletion strains, locus YNL298W, strain CLA4 (second series), stronger effect = lower value
# [23] = S. cerevisiae deletion strains, locus YNL322C, strain KRE1, stronger effect = lower value
# [24] = S. cerevisiae deletion strains, locus YNR030W, strain Alg12, stronger effect = lower value
# [25] = S. cerevisiae deletion strains, locus YPR135W, strain CTF4, stronger effect = lower value
# [26] = S. cerevisiae strains, strain wild type, stronger effect = lower value
smiles,measurement,setting,value
CC(C)(C)C1=C(C#N)C(c2c(Cl)cccc2Cl)C(C#N)=C(N)O1 (stereo not given),normalized growth,"S. cerevisiae deletion strains, locus YAR019C, strain CDC15, stronger effect = lower value",0.987
same,normalized growth,"S. cerevisiae deletion strains, locus YBL105C, strain PKC1, stronger effect = lower value",0.99
same,normalized growth,"S. cerevisiae deletion strains, locus YBR135W, strain CKS1, stronger effect = lower value",0.992
same,normalized growth,"S. cerevisiae deletion strains, locus YBR136W, strain MEC1, stronger effect = lower value",0.989
same,normalized growth,"S. cerevisiae deletion strains, locus YBR160W, strain CDC28, stronger effect = lower value",0.996
same,normalized growth,"S. cerevisiae deletion strains, locus YDL017W, strain CDC7, stronger effect = lower value",0.99
same,normalized growth,"S. cerevisiae deletion strains, locus YDL028C, strain MPS1, stronger effect = lower value",0.997
same,normalized growth,[1],0.979
same,normalized growth,"S. cerevisiae deletion strains, locus YDL108W, strain KIN28, stronger effect = lower value",0.992
same,normalized growth,"S. cerevisiae deletion strains, locus YDL132W, strain cdc53, stronger effect = lower value",0.978
same,normalized growth,"S. cerevisiae deletion strains, locus YDL214C, strain PRR2, stronger effect = lower value",0.987
same,normalized growth,"S. cerevisiae deletion strains, locus YDR052C, strain DBF4, stronger effect = lower value",0.997
same,normalized growth,"S. cerevisiae deletion strains, locus YDR054C, strain cdc34, stronger effect = lower value",0.976
same,normalized growth,"S. cerevisiae deletion strains, locus YDR226W, strain ADK1, stronger effect = lower value",0.979
same,normalized growth,"S. cerevisiae deletion strains, locus YDR477W, strain SNF1, stronger effect = lower value",0.995
same,normalized growth,"S. cerevisiae deletion strains, locus YER123W, strain YCK3, stronger effect = lower value",0.996
same,normalized growth,"S. cerevisiae deletion strains, locus YER133W, strain GLC7, stronger effect = lower value",0.984
same,normalized growth,"S. cerevisiae deletion strains, locus YFL009W, strain cdc4, stronger effect = lower value",0.98
same,normalized growth,"S. cerevisiae deletion strains, locus YFL029C, strain CAK1, stronger effect = lower value",0.983
same,normalized growth,"S. cerevisiae deletion strains, locus YFR003C, strain YPI1, stronger effect = lower value",0.992
same,normalized growth,"S. cerevisiae deletion strains, locus YFR019W, strain FAB1, stronger effect = lower value",1
same,normalized growth,"S. cerevisiae deletion strains, locus YFR028C, strain CDC14, stronger effect = lower value",0.978
same,normalized growth,"S. cerevisiae deletion strains, locus YGR040W, strain KSS1, stronger effect = lower value",0.991
same,normalized growth,"S. cerevisiae deletion strains, locus YGR052W, strain FMP48, stronger effect = lower value",1.01
same,normalized growth,"S. cerevisiae deletion strains, locus YGR092W, strain DBF2, stronger effect = lower value",0.98
same,normalized growth,[2],0.983
same,normalized growth,"S. cerevisiae deletion strains, locus YHR079C, strain IRE1, stronger effect = lower value",0.891
same,normalized growth,"S. cerevisiae deletion strains, locus YHR082C, strain KSP1, stronger effect = lower value",1.09
same,normalized growth,"S. cerevisiae deletion strains, locus YHR205W, strain SCH9, stronger effect = lower value",0.913
same,normalized growth,"S. cerevisiae deletion strains, locus YIL147C, strain SLN1, stronger effect = lower value",0.993
same,normalized growth,"S. cerevisiae deletion strains, locus YJL095W, strain BCK1, stronger effect = lower value",0.894
same,normalized growth,"S. cerevisiae deletion strains, locus YJL128C, strain PBS2, stronger effect = lower value",0.925
same,normalized growth,"S. cerevisiae deletion strains, locus YJL157C, strain FAR1, stronger effect = lower value",1.01
same,normalized growth,"S. cerevisiae deletion strains, locus YJR016C, strain ILV3, stronger effect = lower value",0.984
same,normalized growth,"S. cerevisiae deletion strains, locus YJR066W, strain TOR1 (second series), stronger effect = lower value",0.983
same,normalized growth,"S. cerevisiae deletion strains, locus YJR066W, strain TOR1, stronger effect = lower value",1.1
same,normalized growth,"S. cerevisiae deletion strains, locus YKL048C, strain ELM1, stronger effect = lower value",0.922
same,normalized growth,"S. cerevisiae deletion strains, locus YKL067W, strain YNK1, stronger effect = lower value",0.988
same,normalized growth,"S. cerevisiae deletion strains, locus YKL101W, strain HSL1, stronger effect = lower value",0.961
same,normalized growth,"S. cerevisiae deletion strains, locus YKL193C, strain SDS22, stronger effect = lower value",0.989
same,normalized growth,"S. cerevisiae deletion strains, locus YKL203C, strain TOR2, stronger effect = lower value",1.07
same,normalized growth,"S. cerevisiae deletion strains, locus YLR113W, strain HOG1, stronger effect = lower value",0.885
same,normalized growth,"S. cerevisiae deletion strains, locus YLR133W, strain CKI1, stronger effect = lower value",1.02
same,normalized growth,"S. cerevisiae deletion strains, locus YLR403W, strain SFP1, stronger effect = lower value",0.944
same,normalized growth,"S. cerevisiae deletion strains, locus YML070W, strain DAK1, stronger effect = lower value",0.992
same,normalized growth,"S. cerevisiae deletion strains, locus YMR001C, strain CDC5, stronger effect = lower value",0.995
same,normalized growth,"S. cerevisiae deletion strains, locus YMR205C, strain PFK2 (second series), stronger effect = lower value",0.993
same,normalized growth,"S. cerevisiae deletion strains, locus YMR277W, strain FCP1, stronger effect = lower value",0.997
same,normalized growth,"S. cerevisiae deletion strains, locus YNL006W, strain LST8, stronger effect = lower value",0.975
same,normalized growth,"S. cerevisiae deletion strains, locus YNL020C, strain ARK1, stronger effect = lower value",1
same,normalized growth,"S. cerevisiae deletion strains, locus YNL161W, strain CBK1, stronger effect = lower value",0.982
same,normalized growth,"S. cerevisiae deletion strains, locus YNL183C, strain NPR1, stronger effect = lower value",1.06
same,normalized growth,"S. cerevisiae deletion strains, locus YNL207W, strain RIO2, stronger effect = lower value",0.986
same,normalized growth,"S. cerevisiae deletion strains, locus YNL222W, strain SSU72, stronger effect = lower value",0.989
same,normalized growth,"S. cerevisiae deletion strains, locus YNL307C, strain MCK1 (second series), stronger effect = lower value",1
same,normalized growth,"S. cerevisiae deletion strains, locus YOL078W, strain AVO1, stronger effect = lower value",0.994
same,normalized growth,"S. cerevisiae deletion strains, locus YOL136C, strain PFK27, stronger effect = lower value",1
same,normalized growth,"S. cerevisiae deletion strains, locus YOR061W, strain CKA2, stronger effect = lower value",1.01
same,normalized growth,"S. cerevisiae deletion strains, locus YOR119C, strain RIO1, stronger effect = lower value",1.04
same,normalized growth,"S. cerevisiae deletion strains, locus YOR231W, strain MKK1, stronger effect = lower value",1.02
same,normalized growth,"S. cerevisiae deletion strains, locus YOR329C, strain SCD5, stronger effect = lower value",0.993
same,normalized growth,"S. cerevisiae deletion strains, locus YPL031C, strain PHO85, stronger effect = lower value",0.992
same,normalized growth,"S. cerevisiae deletion strains, locus YPL153C, strain RAD53, stronger effect = lower value",1
same,normalized growth,"S. cerevisiae deletion strains, locus YPL204W, strain HRR25, stronger effect = lower value",1
same,normalized growth,"S. cerevisiae deletion strains, locus YPL209C, strain IPL1, stronger effect = lower value",0.993
same,normalized growth,"S. cerevisiae deletion strains, locus YPL256C, strain CLN2, stronger effect = lower value",0.94
same,normalized growth,"S. cerevisiae deletion strains, locus YPR025C, strain CCL1, stronger effect = lower value",0.992
same,normalized growth,"S. cerevisiae deletion strains, locus YPR106W, strain ISR1, stronger effect = lower value",0.981
same,normalized growth,"S. cerevisiae deletion strains, locus YPR111W, strain DBF20, stronger effect = lower value",0.966
same,normalized growth,"S. cerevisiae deletion strains, strain NNK1, stronger effect = lower value",0.963
same,normalized growth,"S. cerevisiae deletion strains, strain TSCII, stronger effect = lower value",0.991
c1ccc(CN2CCC3(CCCc4ccccc43)CC2)cc1,normalized growth,"S. cerevisiae deletion strains, locus YAL040C, strain CLN3, stronger effect = lower value",1.02
same,normalized growth,"S. cerevisiae deletion strains, locus YCL061C, strain MRC1 (second series), stronger effect = lower value",0.938 (active)
same,normalized growth,"S. cerevisiae deletion strains, locus YDR363W, strain ESC2, stronger effect = lower value",0.805 (active)
same,normalized growth,"S. cerevisiae deletion strains, locus YER002W, strain NOP16, stronger effect = lower value",0.975
same,normalized growth,[3],0.976
same,normalized growth,[4],1
same,normalized growth,[5],0.817
same,normalized growth,"S. cerevisiae deletion strains, locus YNL175C, strain NOP13, stronger effect = lower value",0.993
same,normalized growth,"S. cerevisiae deletion strains, locus YNL197C, strain WHI3, stronger effect = lower value",0.983
same,normalized growth,"S. cerevisiae deletion strains, locus YNL224C, strain SQS1, stronger effect = lower value",1.01
same,normalized growth,"S. cerevisiae deletion strains, locus YOR083W, strain WHI5 (second series), stronger effect = lower value",0.874
same,normalized growth,[6],0.854 (active)
same,normalized growth,[7],0.955
CC(C)(C)NC(=S)NC1CCN(Cc2ccccc2)CC1,normalized growth,[8],1.06
same,normalized growth,[9],0.997
same,normalized growth,"S. cerevisiae deletion strains, locus YCL061C, strain MRC1, stronger effect = lower value",1.03
same,normalized growth,[1],1.01
same,normalized growth,"S. cerevisiae deletion strains, locus YDL134C, strain PPH21, stronger effect = lower value",0.994
same,normalized growth,[10],0.969
same,normalized growth,[11],1.02
same,normalized growth,[3],1.01
same,normalized growth,[2],1.06
same,normalized growth,[12],0.986
same,normalized growth,[13],0.995
same,normalized growth,[14],0.994
same,normalized growth,[15],0.994
same,normalized growth,[16],0.983
same,normalized growth,[17],1.03
same,normalized growth,[18],0.985
same,normalized growth,[19],1.02
same,normalized growth,[20],1.01
same,normalized growth,[21],0.992
same,normalized growth,[4],0.987
same,normalized growth,[5],1.01
same,normalized growth,[22],1.01
same,normalized growth,[23],0.995
same,normalized growth,[24],1.03
same,normalized growth,[6],0.986
same,normalized growth,[7],1
same,normalized growth,[25],1.16
same,normalized growth,[26],0.981
O=C1NC2(CCN(Cc3ccccc3)CC2)Oc2ccccc21,normalized growth,[8],0.999
same,normalized growth,[9],0.993
same,normalized growth,[1],0.949
same,normalized growth,[10],0.993
same,normalized growth,[11],1.02
same,normalized growth,[3],0.98
same,normalized growth,"S. cerevisiae deletion strains, locus YGR229C, strain SMI1, stronger effect = lower value",0.995
same,normalized growth,[2],1.04
same,normalized growth,[12],0.968
same,normalized growth,[13],1
same,normalized growth,[14],0.985
same,normalized growth,"S. cerevisiae deletion strains, locus YKL190W, strain CNB1, stronger effect = lower value",0.988
same,normalized growth,[15],0.984
same,normalized growth,[16],0.972
same,normalized growth,[17],1.14
same,normalized growth,[18],0.992
same,normalized growth,[19],1
same,normalized growth,[20],0.995
same,normalized growth,[21],1.03
same,normalized growth,[5],0.997
same,normalized growth,[22],0.955
same,normalized growth,[23],0.997
same,normalized growth,[24],0.975
same,normalized growth,"S. cerevisiae deletion strains, locus YOL006C, strain TOP1, stronger effect = lower value",0.918
same,normalized growth,[6],0.997
same,normalized growth,[7],1.1
same,normalized growth,[25],0.834
same,normalized growth,[26],0.983
